Results filed as inconclusive are left out. Calls of active or inactive are those of the source. Unless noted, calls follow the shape of the full dose curve.
How the values were obtained:
[1] = Nuclear factor erythroid 2-related factor 2/antioxidant responsive element (Nrf2/ARE) small molecule agonists: qHTS cell viability counter screen in human keratinocytes (AID 1919968; active = well fitted curve in the direction sought with a large enough effect in the repeat runs; an effect the other way counts as inactive or inconclusive; also: nearly all actives have a fitted effect of over 55% in size)
How it was run: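 Seed 1,500 KeratinoSens cells per well, then incubate 5 h at 37 C/5% CO2. Add compounds in DMSO and incubate 23 h. Add CellTiter-Fluor, wait 1 h and read fluorescence.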

[2] = Nuclear factor erythroid 2-related factor 2/antioxidant responsive element (Nrf2/ARE) small molecule agonists: luciferase reporter gene qHTS assay in human keratinocytes (AID 1919969); also: nearly all actives have a fitted effect of over 35% in size; also: potency is read from the fitted curve at half-maximal effect
[3] = target: Gonadotropin-releasing hormone receptor (Homo sapiens) (UniProt P30968); assay: Human gonadotropin-releasing hormone receptor (GnRHR) small molecule agonists, calcium flux assay in GnRHR-HEK293 cells (AID 1920063); also: nearly all actives have a fitted effect of over 35% in size
How it was run: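 Cells: HEK293 stably expressing human GnRHR. Steps: overnight (18 h) culture, 1 h calcium dye loading at 37 C, compound addition, kinetic fluorescence read at 480/540 nm. Each compound tested at 15 concentrations in triplicate.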

[4] = target: KiSS-1 receptor (Homo sapiens) (UniProt Q969F8); assay: Human kisspeptin (KISS1R) small molecule agonists, calcium flux assay in KISS1R-HEK293 cells (AID 1920064; active = well fitted curve in the direction sought with a large enough effect in the repeat runs; an effect the other way counts as inactive or inconclusive)
How it was run: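 Cells plated and incubated 18 h; dye added, 1 h at 37 C; compounds in DMSO pinned in; signal read at 480/540 nm every second for 3 min. Each compound tested at 15 concentrations in triplicate.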

[5] = G protein-coupled receptor (GPCR) small molecule agonists, calcium flux assay: HEK293 wild type cell line counter screen (AID 1920065)
How it was run: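 Counter-screen of the Tox21 10K library for non-specific calcium release: dye-loaded cells received compounds in DMSO and were monitored by kinetic fluorescence (480/540 nm, 3 min). Fifteen concentrations, run in triplicate.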

[6] = p53 small molecule agonists, cell-based qHTS assay with human liver microsomes (AID 1963577)
How it was run: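 Compounds act here after metabolic activation: human liver microsomes and NADPH, both at 0.5 mg/mL final, were co-added to p53RE-bla cells. Incubation ran 16 h at 37 C, followed by LiveBLAzer detection.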

[7] = p53 small molecule agonists, cell-based qHTS assay with rat liver microsomes (AID 1963578)
How it was run: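 Read-out is beta-lactamase reporter fluorescence (LiveBLAzer, 2 h, room temperature, dark) in p53RE-bla cells treated 16 h at 37 C with compound, rat liver microsomes and NADPH, both 0.5 mg/mL final.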

[8] = p53 small molecule agonists, cell-based qHTS assay with human liver microsomes: qHTS cell viability counter screen (AID 1963579); also: nearly all actives have a fitted effect of over 45% in size
How it was run: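 Cells carrying the p53 response-element beta-lactamase reporter are treated for 16 h at 37 C with test compounds in the presence of human liver microsomes and NADPH (both 0.5 mg/mL final); ATP-based CellTiter-Glo luminescence then reports viability.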

[9] = p53 small molecule agonists, cell-based qHTS assay with rat liver microsomes: qHTS cell viability counter screen (AID 1963580); also: nearly all actives have a fitted effect of over 45% in size
How it was run: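 Viability is assessed in parallel with the p53 reporter read: HCT-116 p53RE-bla cells receive compounds plus rat microsomes and NADPH (0.5 mg/mL final apiece), incubate 16 h at 37 C, and then CellTiter-Glo luminescence is recorded.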

[10] = p53 small molecule agonists, cell-based qHTS assay: qHTS cell viability counter screen (AID 1963581); also: nearly all actives have a fitted effect of over 45% in size
How it was run: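 Cells: HCT-116 with p53 response element-driven beta-lactamase. Treatment: 16 h, 37 C, compounds in DMSO. Read: CellTiter-Glo luminescence after 30 min RT.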

[11] = p53 small molecule agonists, cell-based qHTS assay (AID 1963582; active = well fitted activation curve with a large enough effect in the signal ratio in the repeat runs, not every such curve was filed as active; the % refers to the signal ratio)
How it was run: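 Quantitative HTS in p53RE-bla cells: after a 5 h settling period, compounds delivered in DMSO were left on cells for 16 h at 37 C, and reporter induction was measured as fluorescence following 2 h substrate loading.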

[12] = target: 5-hydroxytryptamine receptor 2A (Homo sapiens) (UniProt P28223); assay: 5-hydroxytryptamine receptor 2A (HTR2A) small molecule antagonists, cell-based qHTS assay (AID 1963586); also: nearly all actives have a fitted effect of over 45% in size
How it was run: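 Antagonist-mode intracellular calcium assay: DOI (4 nM) added after 5 min compound pre-incubation at room temperature to dye-loaded HTR2A-CHO cells. Fluorescence followed for 3 min, sampled every second.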

[13] = target: 5-hydroxytryptamine receptor 2A (Homo sapiens) (UniProt P28223); assay: 5-hydroxytryptamine receptor 2A (HTR2A) small molecule agonists, cell-based qHTS assay (AID 1963587); also: nearly all actives have a fitted effect of over 30% in size
How it was run: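 CHO cells stably expressing human HTR2A, plated 18 h, loaded with calcium dye 1 h at 37 C. Agonist mode: compounds added and intracellular calcium fluorescence recorded kinetically for 2 min at 1 sec intervals.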

[14] = target: Muscarinic acetylcholine receptor M1 (Homo sapiens) (UniProt P11229); assay: Cholinergic receptor muscarinic 1 (CHRM1) small molecule antagonists, cell-based qHTS assay (AID 1963588); also: nearly all actives have a fitted effect of over 40% in size
How it was run: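 CHRM1-CHO calcium-flux assay, antagonist mode. Cells were seeded 18 h, dye-loaded 1 h at 37 C and given compound for 5 min at RT, then acetylcholine was added at 50nM. FDSS fluorescence was read 3 min; 15 concentrations, three runs.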

[15] = target: Muscarinic acetylcholine receptor M1 (Homo sapiens) (UniProt P11229); assay: Cholinergic receptor muscarinic 1 (CHRM1) small molecule agonists, cell-based qHTS assay (AID 1963589); also: nearly all actives have a fitted effect of over 35% in size
How it was run: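 Agonist-mode qHTS in CHO cells stably carrying human muscarinic M1. Intracellular calcium is tracked by fluorescence every second after compound transfer; each compound runs at 15 concentrations in three independent runs.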

[16] = cAMP Responsive Elements (CRE) small molecule agonists, cell-based qHTS assay (AID 1963590)
How it was run: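 Agonist mode qHTS in CRE-bla HEK 293T cells: compounds dosed from DMSO for 3 h at 37 C/5% CO2, followed by LiveBLAzer B/G FRET substrate for 2 h at room temperature.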

[17] = cAMP Responsive Elements (CRE) small molecule antagonists, cell-based qHTS assay (AID 1963591; active = well fitted inhibition curve with a large enough effect in the signal ratio in the repeat runs, not every such curve was filed as active; the % refers to the signal ratio)
How it was run: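 Antagonist mode: test compounds are co-incubated with the adenylyl cyclase activator NKH477 (0.25 uM final) on CRE-bla HEK293T cells for 3 h at 37 °C, followed by LiveBLAzer substrate loading.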

[18] = target: D(2) dopamine receptor (Homo sapiens) (UniProt P14416); assay: Dopamine D2 receptor (DRD2) small molecule agonists, cell-based qHTS assay (AID 1963594); also: nearly all actives have a fitted effect of over 35% in size
How it was run: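 HEK293 cells stably expressing human DRD2, pre-treated with PDE inhibitor Ro20-1724 (0.1 mM final) and compound 10 min at room temperature, then stimulated with NKH477 (200nM […]) for 30 min. cAMP read by HTRF (665/620 nm).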

[19] = target: D(2) dopamine receptor (Homo sapiens) (UniProt P14416); assay: Dopamine D2 receptor (DRD2) small molecule antagonists, cell-based qHTS assay (AID 1963595; active = well fitted inhibition curve with a large enough effect in the signal ratio in the repeat runs, with a control signal flat; the % refers to the signal ratio)
How it was run: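 HEK293 cells stably expressing DRD2, preincubated with 0.1 mM Ro20-1724 and compounds 10 min, were stimulated with 200 nM NKH477 plus 12 nM quinpirole for 30 min at room temperature; cAMP measured by HTRF (665/620 nm).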

[20] = target: Beta-2 adrenergic receptor (Homo sapiens) (UniProt P07550); assay: Adrenergic beta2 receptor (ADRB2) small molecule antagonists, cell-based qHTS assay (AID 1963592); also: series mostly up to about 92 µM; nearly all actives have a fitted effect of over 50% in size
How it was run: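 Cells (CHO, stable ADRB2 overexpression) incubated 18-20hr at 37C; compounds added from DMSO; agonist mix (1nM isoproterenol, 100uM IBMX, 25uM Ro-20-1724) added; 0.5hr RT; d2-cAMP and anti-cAMP-cryptate added; 1hr RT; 665/615 nm read.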

Measured: Potency

D(2) dopamine receptor (Homo sapiens), sequence (P14416 whole entry, looked up): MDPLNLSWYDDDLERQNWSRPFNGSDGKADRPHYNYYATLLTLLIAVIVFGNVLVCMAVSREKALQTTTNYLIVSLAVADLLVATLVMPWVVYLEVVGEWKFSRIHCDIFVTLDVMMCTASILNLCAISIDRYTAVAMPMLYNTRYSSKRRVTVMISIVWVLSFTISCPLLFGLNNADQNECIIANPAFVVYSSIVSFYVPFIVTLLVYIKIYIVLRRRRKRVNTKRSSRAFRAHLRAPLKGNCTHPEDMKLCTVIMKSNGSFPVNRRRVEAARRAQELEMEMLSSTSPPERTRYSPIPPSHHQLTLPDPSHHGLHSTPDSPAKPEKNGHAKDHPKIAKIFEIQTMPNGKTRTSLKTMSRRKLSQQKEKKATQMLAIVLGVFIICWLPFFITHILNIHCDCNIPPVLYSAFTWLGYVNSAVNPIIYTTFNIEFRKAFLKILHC
Beta-2 adrenergic receptor (Homo sapiens), sequence (P07550 whole entry, looked up): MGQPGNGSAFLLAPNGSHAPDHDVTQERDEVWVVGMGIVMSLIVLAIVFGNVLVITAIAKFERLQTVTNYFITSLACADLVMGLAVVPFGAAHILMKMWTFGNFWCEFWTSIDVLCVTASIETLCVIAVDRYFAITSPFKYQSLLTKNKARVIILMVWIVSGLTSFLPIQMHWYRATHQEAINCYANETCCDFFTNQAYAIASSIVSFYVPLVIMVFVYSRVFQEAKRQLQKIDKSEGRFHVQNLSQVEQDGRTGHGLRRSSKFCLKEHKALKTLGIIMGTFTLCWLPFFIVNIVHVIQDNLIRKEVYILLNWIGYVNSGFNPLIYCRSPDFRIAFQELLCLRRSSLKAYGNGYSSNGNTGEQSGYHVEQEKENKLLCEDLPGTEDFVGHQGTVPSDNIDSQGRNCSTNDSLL
Muscarinic acetylcholine receptor M1 (Homo sapiens), sequence (P11229 whole entry, looked up): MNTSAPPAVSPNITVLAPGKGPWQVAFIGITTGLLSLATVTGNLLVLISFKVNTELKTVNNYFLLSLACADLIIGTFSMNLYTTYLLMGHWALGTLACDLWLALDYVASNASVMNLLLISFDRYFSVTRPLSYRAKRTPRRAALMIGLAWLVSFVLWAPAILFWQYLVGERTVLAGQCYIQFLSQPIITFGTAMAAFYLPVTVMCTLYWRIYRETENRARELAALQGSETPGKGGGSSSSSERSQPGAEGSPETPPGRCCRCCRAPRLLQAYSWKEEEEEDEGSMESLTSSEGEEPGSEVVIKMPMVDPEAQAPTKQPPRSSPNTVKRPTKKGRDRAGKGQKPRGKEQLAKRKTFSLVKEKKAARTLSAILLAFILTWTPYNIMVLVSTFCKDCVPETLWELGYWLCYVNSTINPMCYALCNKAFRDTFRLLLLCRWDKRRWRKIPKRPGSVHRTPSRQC
Gonadotropin-releasing hormone receptor (Homo sapiens), sequence (P30968 whole entry, looked up): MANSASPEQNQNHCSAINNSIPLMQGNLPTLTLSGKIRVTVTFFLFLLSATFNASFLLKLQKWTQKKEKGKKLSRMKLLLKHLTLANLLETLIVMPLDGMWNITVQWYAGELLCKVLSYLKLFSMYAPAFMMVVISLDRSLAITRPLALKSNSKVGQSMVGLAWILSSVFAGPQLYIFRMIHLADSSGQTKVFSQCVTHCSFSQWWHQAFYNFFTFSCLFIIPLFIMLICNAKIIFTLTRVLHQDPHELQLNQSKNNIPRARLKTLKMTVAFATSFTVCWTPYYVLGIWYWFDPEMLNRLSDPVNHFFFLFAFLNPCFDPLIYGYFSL
KiSS-1 receptor (Homo sapiens), sequence (Q969F8 whole entry, looked up): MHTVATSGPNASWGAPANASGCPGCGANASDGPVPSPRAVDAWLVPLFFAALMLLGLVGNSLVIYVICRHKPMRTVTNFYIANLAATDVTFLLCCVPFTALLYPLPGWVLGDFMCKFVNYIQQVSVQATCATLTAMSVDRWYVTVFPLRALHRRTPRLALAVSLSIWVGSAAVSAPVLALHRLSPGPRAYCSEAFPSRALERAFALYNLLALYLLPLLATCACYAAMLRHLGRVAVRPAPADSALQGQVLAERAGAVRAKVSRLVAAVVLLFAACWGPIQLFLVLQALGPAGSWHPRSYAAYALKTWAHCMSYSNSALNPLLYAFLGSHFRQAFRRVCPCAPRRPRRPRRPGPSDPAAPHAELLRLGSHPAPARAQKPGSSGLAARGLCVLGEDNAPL
5-hydroxytryptamine receptor 2A (Homo sapiens), sequence (P28223 whole entry, looked up): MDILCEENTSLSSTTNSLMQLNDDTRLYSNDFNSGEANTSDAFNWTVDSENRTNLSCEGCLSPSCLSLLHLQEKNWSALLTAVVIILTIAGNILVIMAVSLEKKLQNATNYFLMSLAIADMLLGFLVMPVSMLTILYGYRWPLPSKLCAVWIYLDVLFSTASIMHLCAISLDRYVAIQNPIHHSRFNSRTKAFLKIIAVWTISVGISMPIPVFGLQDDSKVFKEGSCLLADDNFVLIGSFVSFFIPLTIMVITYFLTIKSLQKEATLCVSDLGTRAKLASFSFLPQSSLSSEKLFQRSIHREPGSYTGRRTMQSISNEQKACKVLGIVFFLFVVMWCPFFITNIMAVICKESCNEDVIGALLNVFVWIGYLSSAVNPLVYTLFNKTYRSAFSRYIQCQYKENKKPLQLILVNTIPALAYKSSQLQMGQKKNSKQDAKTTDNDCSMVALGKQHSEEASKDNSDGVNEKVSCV

CC(=O)NCCO
not listed: [20]
inactive: all other assays above

CC(C)(C)C1CCCCC1O (stereo not given)
inactive: all assays above

O=C(Cn1ccnc1[N+](=O)[O-])NCc1ccccc1
inactive: all assays above

CC#N
inactive: all assays above

CC1=CCC(=O)O1
not listed: [18]
inactive: all other assays above

C1CCCC1
inactive: all assays above

CC(C)(C)c1ccc(C(=O)CCCCl)cc1
active: [2] 23.7 µM
inactive: all other assays above

COc1cc(Cl)ccc1Cl
inactive: all assays above

C=C(C)C(=O)NCCCN(C)C
not listed: [20]
inactive: all other assays above

O=C(O)c1ccccc1[N+](=O)[O-]
inactive: all assays above

N#Cc1cc(NC(=O)C(=O)O)c(Cl)c(NC(=O)C(=O)O)c1
inactive: all assays above

CC(C)CC(C)(N)C#N (stereo not given)
not listed: [18]
inactive: all other assays above

O=Cc1ccc(Cl)cc1
inactive: all assays above

Cc1ncc(CO)c(CN)c1O
inactive: all assays above

CCCCCCCCCCCCC(=O)O
not listed: [20]
inactive: all other assays above

CC/C=C\CCOC(=O)CCCCC
inactive: all assays above

CN1[C@@H]2CC[C@H]1CC(NC(=O)n1c(=O)[nH]c3ccccc31)C2 (stereo not given in full)
inactive: all assays above

CCOC=C(C(=O)OCC)C(=O)OCC
inactive: all assays above

Clc1ccc2c(c1)Nc1ccccc1S2
inactive: all assays above

COS(=O)(=O)O
inactive: all assays above

CC1(C)[C@@H]2CC[C@]3(C2)[C@@H]1C(=O)CCC3(C)C
inactive: all assays above

CC[C@H](C)[C@H](N)C(=O)O
inactive: all assays above

Cc1ccccc1C(N)=O
inactive: all assays above

C/C(=N\O)[C@@H](C)NCC(C)(C)CN[C@H](C)/C(C)=N/O
inactive: all assays above

NCc1ccccc1Sc1ccccc1CO
inactive: all assays above

CCCCCCCCCOCC1CO1 (stereo not given)
inactive: all assays above

CCCCCC/C=C/C(=O)OC
inactive: all assays above

CCCC[C@H]1CN(CC2CCOCC2)C(=O)OC12CCN(C1(C)CCN(C(=O)c3c(C)ncnc3C)CC1)CC2
inactive: all assays above

Reference: PubChem BioAssay (Tox21)
